Key:
Test in all cases: DAPPL (digital affinity profiling via proximity ligation, sequencing); 10 mM Tris-HCl pH 7.5, 50 mM NaCl, 1 mM DTT, 4% glycerol, room temperature, 30 min; GST-TFs on glutathione beads, 16-mer random dsDNA library, 0.1% formaldehyde crosslink after washing; high values mean tight binding
Settings in all cases: protein: recombinant; tags: N-terminal GST; dsDNA, one strand shown
[1] = biological target: T1, FLI1 (Homo sapiens, UniProt Q01543 1-452)
T1 sequence: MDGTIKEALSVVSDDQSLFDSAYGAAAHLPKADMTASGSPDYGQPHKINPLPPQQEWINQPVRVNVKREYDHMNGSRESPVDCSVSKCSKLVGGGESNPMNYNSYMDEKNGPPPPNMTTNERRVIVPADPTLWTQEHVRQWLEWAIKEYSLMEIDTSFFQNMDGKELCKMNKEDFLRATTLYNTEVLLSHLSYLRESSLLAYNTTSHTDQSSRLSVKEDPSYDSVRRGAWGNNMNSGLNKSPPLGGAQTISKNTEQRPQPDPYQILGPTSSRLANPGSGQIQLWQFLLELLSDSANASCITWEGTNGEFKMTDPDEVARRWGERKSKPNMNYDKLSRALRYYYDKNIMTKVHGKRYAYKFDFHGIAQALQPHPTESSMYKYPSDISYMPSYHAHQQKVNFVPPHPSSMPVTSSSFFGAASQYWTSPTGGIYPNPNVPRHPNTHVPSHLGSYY
Summary of the method: (§1)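 A tag-only sample was pooled with DNA-barcoded human transcription factors that had been expressed in yeast as GST fusions and captured on glutathione beads. The pools were incubated for 30 min at room temperature with 200 nmole of a random double-stranded 16-mer DNA library in Tris/NaCl/DTT/glycerol buffer, then washed, crosslinked with 0.1% formaldehyde, proximity-ligated (BsaI/T4 ligase, 1 h, 37 °C), PCR-amplified and sequenced on an Illumina NextSeq500. Binding signal is each hexamer's read frequency for a factor divided by its frequency for the tag-only sample.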

[2] = biological target: T2, ELK1 (Homo sapiens, UniProt P19419 1-428)
T2 sequence: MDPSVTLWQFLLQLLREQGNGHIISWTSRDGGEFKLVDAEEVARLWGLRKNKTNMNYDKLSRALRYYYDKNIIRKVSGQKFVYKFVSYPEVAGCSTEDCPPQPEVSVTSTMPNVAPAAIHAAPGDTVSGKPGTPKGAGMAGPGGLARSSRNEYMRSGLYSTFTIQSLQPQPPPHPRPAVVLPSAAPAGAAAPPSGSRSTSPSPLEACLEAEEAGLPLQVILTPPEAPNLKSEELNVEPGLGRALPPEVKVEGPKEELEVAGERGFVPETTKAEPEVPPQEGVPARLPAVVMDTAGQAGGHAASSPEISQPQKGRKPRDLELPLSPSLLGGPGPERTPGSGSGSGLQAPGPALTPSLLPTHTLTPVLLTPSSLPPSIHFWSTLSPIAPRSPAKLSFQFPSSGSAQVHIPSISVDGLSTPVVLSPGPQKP
Summary of the method: as §1

[3] = biological target: T3, GABPA (Homo sapiens, UniProt Q06546 1-454)
T3 sequence: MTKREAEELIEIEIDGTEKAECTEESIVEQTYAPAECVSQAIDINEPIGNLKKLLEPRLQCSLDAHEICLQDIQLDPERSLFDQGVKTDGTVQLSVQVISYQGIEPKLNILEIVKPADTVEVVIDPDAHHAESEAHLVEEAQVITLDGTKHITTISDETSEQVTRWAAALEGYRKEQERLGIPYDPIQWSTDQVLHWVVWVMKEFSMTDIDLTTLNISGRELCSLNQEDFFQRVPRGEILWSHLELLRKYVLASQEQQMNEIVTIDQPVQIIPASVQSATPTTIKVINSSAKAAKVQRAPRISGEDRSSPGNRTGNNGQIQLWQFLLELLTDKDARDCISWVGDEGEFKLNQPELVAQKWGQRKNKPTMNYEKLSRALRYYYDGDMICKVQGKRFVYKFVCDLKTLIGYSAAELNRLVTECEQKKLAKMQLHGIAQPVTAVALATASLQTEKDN
Summary of the method: as §1

[4] = biological target: T4, ERG (Homo sapiens, UniProt P11308 1-479)
T4 sequence: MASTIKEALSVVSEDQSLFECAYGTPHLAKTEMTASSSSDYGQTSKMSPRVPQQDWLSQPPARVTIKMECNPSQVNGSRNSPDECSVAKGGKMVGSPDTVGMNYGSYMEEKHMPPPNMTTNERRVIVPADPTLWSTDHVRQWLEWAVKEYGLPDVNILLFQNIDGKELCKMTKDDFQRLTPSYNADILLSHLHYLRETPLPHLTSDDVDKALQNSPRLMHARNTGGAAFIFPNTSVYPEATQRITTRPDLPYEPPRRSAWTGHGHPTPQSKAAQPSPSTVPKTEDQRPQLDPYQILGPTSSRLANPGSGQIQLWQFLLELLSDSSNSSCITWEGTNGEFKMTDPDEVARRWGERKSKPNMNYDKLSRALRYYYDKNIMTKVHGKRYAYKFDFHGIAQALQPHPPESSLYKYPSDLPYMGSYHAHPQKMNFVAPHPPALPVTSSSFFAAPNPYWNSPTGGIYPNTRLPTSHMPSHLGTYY
Summary of the method: as §1

[5] = biological target: ELF1 (Homo sapiens, UniProt P32519 1-619)
Summary of the method: as §1

[6] = biological target: T5, EHF (Homo sapiens, UniProt Q9NZC4 1-300)
T5 sequence: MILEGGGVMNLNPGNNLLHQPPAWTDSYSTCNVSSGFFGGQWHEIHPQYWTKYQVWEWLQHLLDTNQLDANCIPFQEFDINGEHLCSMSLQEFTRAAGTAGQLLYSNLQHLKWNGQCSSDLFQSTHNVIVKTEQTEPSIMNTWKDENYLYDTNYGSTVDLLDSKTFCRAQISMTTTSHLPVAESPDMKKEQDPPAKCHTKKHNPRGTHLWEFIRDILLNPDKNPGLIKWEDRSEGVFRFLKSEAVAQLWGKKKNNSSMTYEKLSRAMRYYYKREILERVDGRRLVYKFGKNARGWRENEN
Summary of the method: as §1

[7] = biological target: SPI1 (Homo sapiens, UniProt P17947 1-270)
Summary of the method: as §1

[8] = biological target: SPIB (Homo sapiens, UniProt Q01892 1-262)
Summary of the method: as §1

[9] = biological target: T6, ELK3 (Homo sapiens, UniProt P41970 1-407)
T6 sequence: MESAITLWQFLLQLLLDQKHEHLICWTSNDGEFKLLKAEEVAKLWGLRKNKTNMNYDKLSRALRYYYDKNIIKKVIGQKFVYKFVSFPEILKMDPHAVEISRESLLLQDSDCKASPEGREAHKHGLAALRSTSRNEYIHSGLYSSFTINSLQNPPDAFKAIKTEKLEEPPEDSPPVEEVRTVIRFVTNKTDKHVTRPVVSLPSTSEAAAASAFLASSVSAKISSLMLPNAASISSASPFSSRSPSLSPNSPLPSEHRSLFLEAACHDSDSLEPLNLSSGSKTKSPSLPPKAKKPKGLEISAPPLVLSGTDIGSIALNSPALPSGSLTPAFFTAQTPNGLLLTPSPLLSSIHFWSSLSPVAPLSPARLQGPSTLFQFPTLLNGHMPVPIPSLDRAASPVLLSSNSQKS
Summary of the method: as §1

Sequence of ELF1 (P32519 whole entry): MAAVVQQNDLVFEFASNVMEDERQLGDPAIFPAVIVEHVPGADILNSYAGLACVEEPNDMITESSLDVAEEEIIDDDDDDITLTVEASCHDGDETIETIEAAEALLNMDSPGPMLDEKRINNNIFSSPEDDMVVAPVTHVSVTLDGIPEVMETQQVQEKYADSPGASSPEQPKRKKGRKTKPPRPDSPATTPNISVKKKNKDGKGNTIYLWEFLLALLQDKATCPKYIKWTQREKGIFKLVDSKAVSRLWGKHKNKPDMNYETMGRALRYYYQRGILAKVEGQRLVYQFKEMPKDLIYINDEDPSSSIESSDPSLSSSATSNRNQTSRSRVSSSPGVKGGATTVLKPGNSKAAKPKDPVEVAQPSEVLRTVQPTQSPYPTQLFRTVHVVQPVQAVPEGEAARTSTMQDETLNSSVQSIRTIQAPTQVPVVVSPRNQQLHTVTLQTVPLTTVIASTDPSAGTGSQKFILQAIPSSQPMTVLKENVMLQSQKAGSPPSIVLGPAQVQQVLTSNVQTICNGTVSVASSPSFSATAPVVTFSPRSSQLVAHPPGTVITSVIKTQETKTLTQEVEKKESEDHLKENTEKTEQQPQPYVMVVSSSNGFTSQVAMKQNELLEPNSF
Sequence of SPIB (Q01892 whole entry): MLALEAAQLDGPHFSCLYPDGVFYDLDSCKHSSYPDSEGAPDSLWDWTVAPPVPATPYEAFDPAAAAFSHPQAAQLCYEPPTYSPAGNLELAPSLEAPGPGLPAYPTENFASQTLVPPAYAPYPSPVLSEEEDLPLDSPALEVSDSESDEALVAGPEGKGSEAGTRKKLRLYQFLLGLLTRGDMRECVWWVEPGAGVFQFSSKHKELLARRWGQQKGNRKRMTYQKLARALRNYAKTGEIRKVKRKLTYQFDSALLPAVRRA

Sequence	binding signal [1]	binding signal [2]	binding signal [3]	binding signal [4]	binding signal [5]	binding signal [6]	binding signal [7]	binding signal [8]	binding signal [9]
CATTTC	1.8 fold enrichment (6-mer frequency, TF over GST control)	1.86 fold enrichment (6-mer frequency, TF over GST control)	1.64 fold enrichment (6-mer frequency, TF over GST control)	2.07 fold enrichment (6-mer frequency, TF over GST control)	1.63 fold enrichment (6-mer frequency, TF over GST control)	1.77 fold enrichment (6-mer frequency, TF over GST control)	1.97 fold enrichment (6-mer frequency, TF over GST control)	1.85 fold enrichment (6-mer frequency, TF over GST control)	1.67 fold enrichment (6-mer frequency, TF over GST control)
TCCCGT	1.24 fold enrichment (6-mer frequency, TF over GST control)	1.23 fold enrichment (6-mer frequency, TF over GST control)	1.26 fold enrichment (6-mer frequency, TF over GST control)	1.37 fold enrichment (6-mer frequency, TF over GST control)	1.26 fold enrichment (6-mer frequency, TF over GST control)	1.35 fold enrichment (6-mer frequency, TF over GST control)	1.43 fold enrichment (6-mer frequency, TF over GST control)	1.3 fold enrichment (6-mer frequency, TF over GST control)	1.3 fold enrichment (6-mer frequency, TF over GST control)
CCACTC	1.23 fold enrichment (6-mer frequency, TF over GST control)	1.32 fold enrichment (6-mer frequency, TF over GST control)	1.29 fold enrichment (6-mer frequency, TF over GST control)	1.19 fold enrichment (6-mer frequency, TF over GST control)	1.28 fold enrichment (6-mer frequency, TF over GST control)	1.16 fold enrichment (6-mer frequency, TF over GST control)	1.09 fold enrichment (6-mer frequency, TF over GST control)	1.16 fold enrichment (6-mer frequency, TF over GST control)	1.3 fold enrichment (6-mer frequency, TF over GST control)
TAAACC	1.27 fold enrichment (6-mer frequency, TF over GST control)	1.22 fold enrichment (6-mer frequency, TF over GST control)	1.22 fold enrichment (6-mer frequency, TF over GST control)	1.21 fold enrichment (6-mer frequency, TF over GST control)	1.26 fold enrichment (6-mer frequency, TF over GST control)	1.17 fold enrichment (6-mer frequency, TF over GST control)	1.19 fold enrichment (6-mer frequency, TF over GST control)	1.31 fold enrichment (6-mer frequency, TF over GST control)	1.25 fold enrichment (6-mer frequency, TF over GST control)
TTGTTG	1.03 fold enrichment (6-mer frequency, TF over GST control)	1.12 fold enrichment (6-mer frequency, TF over GST control)	1.07 fold enrichment (6-mer frequency, TF over GST control)	1.1 fold enrichment (6-mer frequency, TF over GST control)	1.14 fold enrichment (6-mer frequency, TF over GST control)	1.12 fold enrichment (6-mer frequency, TF over GST control)	1.15 fold enrichment (6-mer frequency, TF over GST control)	1.05 fold enrichment (6-mer frequency, TF over GST control)	1.12 fold enrichment (6-mer frequency, TF over GST control)
ATAATT	1.31 fold enrichment (6-mer frequency, TF over GST control)	1.38 fold enrichment (6-mer frequency, TF over GST control)	1.38 fold enrichment (6-mer frequency, TF over GST control)	1.4 fold enrichment (6-mer frequency, TF over GST control)	1.27 fold enrichment (6-mer frequency, TF over GST control)	1.37 fold enrichment (6-mer frequency, TF over GST control)	1.28 fold enrichment (6-mer frequency, TF over GST control)	1.39 fold enrichment (6-mer frequency, TF over GST control)	1.42 fold enrichment (6-mer frequency, TF over GST control)
TGCATC	1.35 fold enrichment (6-mer frequency, TF over GST control)	1.42 fold enrichment (6-mer frequency, TF over GST control)	1.38 fold enrichment (6-mer frequency, TF over GST control)	1.43 fold enrichment (6-mer frequency, TF over GST control)	1.31 fold enrichment (6-mer frequency, TF over GST control)	1.33 fold enrichment (6-mer frequency, TF over GST control)	1.42 fold enrichment (6-mer frequency, TF over GST control)	1.35 fold enrichment (6-mer frequency, TF over GST control)	1.44 fold enrichment (6-mer frequency, TF over GST control)
